Data on 39 compounds can be found in PubChem BioAssay (NCI).

SMILES strings stand for the structures. The panel holds about 83,000 compounds, 20% with a hit somewhere; the sample as a whole holds those more often.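 Interpretation: 100, growth as untreated; towards 0, rising growth inhibition; 0, no net growth; 0 to -100, cell death. Compounds scoring below 10 were considered active.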 Calls of active or inactive are those of the source.

The first assay has as its system RXF 393 renal. As to the kind of experiment: NCI-60 one-dose screen, 48 h (100 = growth as untreated, 0 = no growth, -100 = all killed). To be noted: 10 µM unless noted.
For `O=C(Nc1ccc(Oc2ccc(Nc3nc4ccccc4s3)cc2)cc1)Nc1ccc(Cl)c(C(F)(F)F)c1`, the growth was 8.85% (active).
Regarding `C[C@]12CCc3nc(Nc4ccc(O)cc4)sc3C1=CC[C@@H]1[C@@H]2CC[C@]2(C)/C(=N/NC(N)=S)CC[C@@H]12`, the growth is -67.6% (active).
Take `Cc1cc(N=Nc2ccc(-c3ccc(N=Nc4ccc(O)c(C(=O)O)c4)cc3)cc2)c(N)c(N=Nc2ccc(C(=O)O)cc2)c1N`: the growth was 94.7% (inactive).
On to `c1ccc2c(c1)cnc1ccccc12`, for which the growth was 88.5% (inactive).
Take `Cc1cc(C)c2c(n1)sc1c(Nc3ccc(OCc4ccccc4)cc3)ncnc12`: the growth was 104% (inactive).
`COc1ccc2[nH]c(C(=O)OCc3ccc4cccc(O)c4n3)cc2c1`: the growth was -92.2% (active).
For `Cc1ccc2oc(=O)cc(-c3nc4ccc([N+](=O)[O-])cc4[nH]3)c2c1`, the growth is 46.7% (inactive).
`Cc1nc2ccc(Nc3nc(Cl)nc(N4CCOCC4)n3)cc2n1Cc1ccccc1`: the growth was 65.1% (inactive).
With `CC(=O)c1c(O)c(C)c(O)c2c1OC1=CC(=O)/C(=C(/C)N)C(=O)C12C` (stereo not drawn), the growth was 92.2% (inactive).
Still for that read-out and setting: the value for `O=C(CI)NCCNc1cccc2c(S(=O)(=O)O)cccc12` was 101% (inactive).
As for `O=c1[nH]cnc2nc[nH]c12`, the growth was 107% (inactive).
On to `CCN(CC)C(Cl)=Nc1ccc(Cl)cc1`, for which the growth is 107% (inactive).
Regarding `c1ccc2c(Cc3csc4ccccc34)csc2c1`, the growth was 83.6% (inactive).
`COS(=O)(=O)CCN(CCOS(C)(=O)=O)S(C)(=O)=O`: the growth is 105% (inactive).
Take `COc1cc(C2CC(c3cccc(Nc4ccnc5cc(Cl)ccc45)c3)=NN2c2ccccc2)cc(OC)c1OC` (stereo not drawn): the growth is 93.1% (inactive).
For `O=C1/C(=C\c2cccn2Cc2ccc(F)cc2)c2ccccc2N1c1c(Cl)cccc1Cl`, the growth was 81.5% (inactive).
Turning to `CC(C)(C)c1ccc(Cn2c(-c3nonc3N)nc3ccccc32)cc1`, the growth was 77.8% (inactive).
Take `CSC(=S)N/N=C(\C)c1ccccn1`: the growth is 0.311% (active).
The same measure, in the same setting: the result for `CCC(C)C1NC(=O)c2nc(oc2-c2ccccc2)-c2csc(n2)-c2csc(n2)-c2nc(oc2C)-c2coc(n2)CNC(=O)C(C(C)CC)NC1=O` (stereo not drawn) reads -72.5% (active); that for `CCOC(=O)C1=C(C)NC(SCc2nnc(-c3ccc(Cl)cc3)o2)=NC1c1ccc(Br)cc1` (stereo not drawn), 75% (inactive); that for `CC(CN1CCN(C)CC1)CN1c2ccccc2Sc2ccc(C(F)(F)F)cc21` (stereo not drawn), 18.7% (inactive).
In the case of `Cc1[nH]nc2ccc3nc(-c4ccc5[nH]ncc5c4)c4c(c3c12)CCCC4`, the growth was 9.13% (active).
`CCCOC(=O)C1c2cc3c(cc2CC(C)C1C(=O)OCCC)OCO3` (stereo not drawn): the growth was 93.3% (inactive).
On to `COc1cc(C2CC(c3ccc(Nc4ccnc5cc(Cl)ccc45)cc3)=NN2c2ccccc2)cc(OC)c1OC` (stereo not drawn), for which the growth was 76.3% (inactive).
As for `CC(=O)c1c(C)nc(-c2cc(C)cc(Cl)c2)nc1-c1cccc(Oc2ccccc2)c1`, the growth is 90.5% (inactive).
For `CC(C)NC(=O)OCC#CCOC(=O)NC(C)C`, the growth is 113% (inactive).
Take `Cc1nc2c(-c3cnc(N)nc3)nc(N3CCOCC3)nc2n1C(C)C`: the growth was -29.6% (active).
In the case of `[Ag].[Ag].[NH-]S(=O)(=O)c1ccc(N=Nc2cc(N=Nc3ccc(S([NH-])(=O)=O)cc3)c3c(NC(=O)C(Cl)Cl)cccc3c2OC(=O)C(Cl)Cl)cc1.[c-]1nccs1.[c-]1nccs1`, the growth was 71.5% (inactive).
Same read-out and setting: the value for `Nc1ccc(N(O)/C=C2\C=CC=CC2=O)cc1N` was 98.2% (inactive); that for `Cc1nc2ccc(Nc3nc(N4CCOCC4)nc(N4CCN(C)CC4)n3)cc2n1Cc1ccccc1` was 61.1% (inactive).
Turning to `CC(C)CC(NC(=O)C(CCCN=C(N)N)NC(=O)OCc1ccccc1)C(=O)NC(CNC(=O)/C=C/c1ccccc1)C(C)C` (stereo not drawn), the growth is 107% (inactive).
The same measure, in the same setting: the value for `CCOC(=O)c1ccc(NCCC(=O)O)cc1` was 111% (inactive); that for `Cc1ccc(-c2cnc3sc4ccc(Cl)cc4n23)cc1` was 104% (inactive); that for `COc1cc(C)c2c(=O)c3c(oc2c1)C(=O)c1c(O)c(OC)cc(O)c1C3=O` was 13.1% (inactive).
Regarding `O=C(OCc1ccc2c(Br)cc(Br)c(O)c2n1)c1cc2ccccc2[nH]1`, the growth was -91.4% (active).
As for `CN1CCN(Cc2ccc(NC(=O)c3cncc(C#Cc4cnc5cccnn45)c3)cc2C(F)(F)F)CC1`, the growth was -56.3% (active).
Consider `CCOC(=O)c1ccccc1SC(C[N+](=O)[O-])c1ccccc1` (stereo not drawn), for which the growth was 62.9% (inactive).
In the case of `CC(C)CC(NC(=O)OCC1c2ccccc2-c2ccccc21)C(=O)O` (stereo not drawn), the growth was 103% (inactive).
Still for that read-out and setting: the value for `CN1CCN(Cc2ccc(NC(=O)c3cncc(C#Cc4ccc(N)nc4)c3)cc2C(F)(F)F)CC1` was -6.03% (active).

A further assay deals with SF-268 CNS. Described as above. To be noted: 10 µM unless noted.
In the case of `O=C(Nc1ccc(Oc2ccc(Nc3nc4ccccc4s3)cc2)cc1)Nc1ccc(Cl)c(C(F)(F)F)c1`, the growth is 18.5% (inactive).
On the same count and under the same terms, the result for `C[C@]12CCc3nc(Nc4ccc(O)cc4)sc3C1=CC[C@@H]1[C@@H]2CC[C@]2(C)/C(=N/NC(N)=S)CC[C@@H]12` reads -17% (active); that for `Cc1cc(N=Nc2ccc(-c3ccc(N=Nc4ccc(O)c(C(=O)O)c4)cc3)cc2)c(N)c(N=Nc2ccc(C(=O)O)cc2)c1N`, 98.7% (inactive).
Take `c1ccc2c(c1)cnc1ccccc12`: the growth is 97.4% (inactive).
As for `Cc1cc(C)c2c(n1)sc1c(Nc3ccc(OCc4ccccc4)cc3)ncnc12`, the growth is 101% (inactive).
As for `COc1ccc2[nH]c(C(=O)OCc3ccc4cccc(O)c4n3)cc2c1`, the growth was -65.6% (active).
With `Cc1ccc2oc(=O)cc(-c3nc4ccc([N+](=O)[O-])cc4[nH]3)c2c1`, the growth is 62.1% (inactive).
`Cc1nc2ccc(Nc3nc(Cl)nc(N4CCOCC4)n3)cc2n1Cc1ccccc1`: the growth is 77% (inactive).
Take `CC(=O)c1c(O)c(C)c(O)c2c1OC1=CC(=O)/C(=C(/C)N)C(=O)C12C` (stereo not drawn): the growth is 95.2% (inactive).
Regarding `O=C(CI)NCCNc1cccc2c(S(=O)(=O)O)cccc12`, the growth was 93.3% (inactive).
In the case of `O=c1[nH]cnc2nc[nH]c12`, the growth was 147% (inactive).
Take `CCN(CC)C(Cl)=Nc1ccc(Cl)cc1`: the growth was 106% (inactive).
For `c1ccc2c(Cc3csc4ccccc34)csc2c1`, the growth is 104% (inactive).
With `COS(=O)(=O)CCN(CCOS(C)(=O)=O)S(C)(=O)=O`, the growth is 107% (inactive).
With `COc1cc(C2CC(c3cccc(Nc4ccnc5cc(Cl)ccc45)c3)=NN2c2ccccc2)cc(OC)c1OC` (stereo not drawn), the growth was 63.2% (inactive).
For the compound `O=C1/C(=C\c2cccn2Cc2ccc(F)cc2)c2ccccc2N1c1c(Cl)cccc1Cl`, the growth was 79.9% (inactive).
`CC(C)(C)c1ccc(Cn2c(-c3nonc3N)nc3ccccc32)cc1`: the growth is 75.6% (inactive).
Regarding `CSC(=S)N/N=C(\C)c1ccccn1`, the growth is 17.3% (inactive).
`CCC(C)C1NC(=O)c2nc(oc2-c2ccccc2)-c2csc(n2)-c2csc(n2)-c2nc(oc2C)-c2coc(n2)CNC(=O)C(C(C)CC)NC1=O` (stereo not drawn): the growth was -66.9% (active).
Take `CCOC(=O)C1=C(C)NC(SCc2nnc(-c3ccc(Cl)cc3)o2)=NC1c1ccc(Br)cc1` (stereo not drawn): the growth was 86.6% (inactive).
Turning to `CC(CN1CCN(C)CC1)CN1c2ccccc2Sc2ccc(C(F)(F)F)cc21` (stereo not drawn), the growth was 52.2% (inactive).
For the compound `Cc1[nH]nc2ccc3nc(-c4ccc5[nH]ncc5c4)c4c(c3c12)CCCC4`, the growth was 33.8% (inactive).
Turning to `CCCOC(=O)C1c2cc3c(cc2CC(C)C1C(=O)OCCC)OCO3` (stereo not drawn), the growth is 106% (inactive).
For the compound `COc1cc(C2CC(c3ccc(Nc4ccnc5cc(Cl)ccc45)cc3)=NN2c2ccccc2)cc(OC)c1OC` (stereo not drawn), the growth was 70.6% (inactive).
Take `CC(=O)c1c(C)nc(-c2cc(C)cc(Cl)c2)nc1-c1cccc(Oc2ccccc2)c1`: the growth was 71% (inactive).
Regarding `CC(C)NC(=O)OCC#CCOC(=O)NC(C)C`, the growth was 110% (inactive).
Turning to `Cc1nc2c(-c3cnc(N)nc3)nc(N3CCOCC3)nc2n1C(C)C`, the growth is 9.06% (active).
Consider `[Ag].[Ag].[NH-]S(=O)(=O)c1ccc(N=Nc2cc(N=Nc3ccc(S([NH-])(=O)=O)cc3)c3c(NC(=O)C(Cl)Cl)cccc3c2OC(=O)C(Cl)Cl)cc1.[c-]1nccs1.[c-]1nccs1`, for which the growth is 78.6% (inactive).
Consider `Nc1ccc(N(O)/C=C2\C=CC=CC2=O)cc1N`, for which the growth was 107% (inactive).
Regarding `Cc1nc2ccc(Nc3nc(N4CCOCC4)nc(N4CCN(C)CC4)n3)cc2n1Cc1ccccc1`, the growth is 68.8% (inactive).
Consider `CC(C)CC(NC(=O)C(CCCN=C(N)N)NC(=O)OCc1ccccc1)C(=O)NC(CNC(=O)/C=C/c1ccccc1)C(C)C` (stereo not drawn), for which the growth is 107% (inactive).
On to `CCOC(=O)c1ccc(NCCC(=O)O)cc1`, for which the growth was 119% (inactive).
Take `Cc1ccc(-c2cnc3sc4ccc(Cl)cc4n23)cc1`: the growth was 98.5% (inactive).
`COc1cc(C)c2c(=O)c3c(oc2c1)C(=O)c1c(O)c(OC)cc(O)c1C3=O`: the growth was 21.5% (inactive).
As to `O=C(OCc1ccc2c(Br)cc(Br)c(O)c2n1)c1cc2ccccc2[nH]1`, the growth is -51.5% (active).
Turning to `CN1CCN(Cc2ccc(NC(=O)c3cncc(C#Cc4cnc5cccnn45)c3)cc2C(F)(F)F)CC1`, the growth was -27.9% (active).
Turning to `CCOC(=O)c1ccccc1SC(C[N+](=O)[O-])c1ccccc1` (stereo not drawn), the growth was 104% (inactive).
On the same count and under the same terms, the result for `CC(C)CC(NC(=O)OCC1c2ccccc2-c2ccccc21)C(=O)O` (stereo not drawn) reads 112% (inactive); that for `CN1CCN(Cc2ccc(NC(=O)c3cncc(C#Cc4ccc(N)nc4)c3)cc2C(F)(F)F)CC1`, 15.8% (inactive).
